Laboratory results: PubChem BioAssay (NCI)
Compounds without any hit were thinned out: in the full panel of roughly 83,000, 20% have a hit.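 Interpretation: 100, growth as untreated; towards 0, rising growth inhibition; 0, no net growth; 0 to -100, cell death. Compounds scoring below 10 were considered active.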 A number with no mark means an inactive call. Activity calls are given as the source filed them.

system: KM12 colon; assay: NCI-60 one-dose screen, 48 h (100 = growth as untreated, 0 = no growth, -100 = all killed); conditions: 10 µM unless noted
Description: Growth inhibition of the KM12 human tumor cell line is measured as a screen for anti-cancer activity. Cells are grown in 96 well plates and exposed to the test compound for 48 hours. Compounds are tested at a single concentration, which is 10^-5 M for most compounds. The reported endpoint is percent growth (GI% or GIPRCNT), where numbers from 0 - 100% represent growth inhibition, and numbers from -100% - 0 represent cell death. For example, a value of 40 represents 60% growth inhibition. A value of 0 means no net growth occurred over the course of the experiment. A value of -40 indicates 40% of cells at the beginning of the experiment died by the end of the experiment. A value of -100 means all cells are dead at the end of the experiment.
NCI-60 Human Tumor Cell Lines Screen was performed using the standard one-dose NCI protocol, which is described in more detail at https://dtp.cancer.gov/discovery_development/nci-60/default.htm.
Compounds with GIPRCNT values below 10 were considered active. Activity score was based on GIPRCNT using the following formula: […]
Score is 0 for GIPRCNT values of 100 or above, 50 for GIPRCNT values of 0, and 100 for GIPRCNT values of -100.

| SMILES | growth |
| --- | --- |
| CCOc1cc2ncc(C#N)c(Nc3ccc(F)c(Cl)c3)c2cc1NC(=O)/C=C/CN(C)C | -83.8% (active) |
| CN1CCC(CNc2ccc3ncc(-c4cccc(OC(F)(F)F)c4)n3n2)CC1 | -1.37% (active) |
| COC(=O)CNC(=O)[C@@H](OC)[C@@H]1Cc2cc3cc(OC4CC(OC5CC(O)C(O)C(C)O5)C(O)C(C)O4)c(C)c(O)c3c(O)c2C(=O)[C@H]1OC1CC(OC2CC(OC3CC(C)(O)C(O)C(C)O3)C(O)C(C)O2)C(O)C(C)O1 (stereo not given in full) | 6.86% (active) |
| COc1cc(CCc2cc(NC(=O)c3ccc(N4C[C@@H](C)N[C@@H](C)C4)cc3)n[nH]2)cc(OC)c1 | 3.18% (active) |
| Cc1ccc(F)c(NC(=O)Nc2ccc(-c3cccc4[nH]nc(N)c34)cc2)c1 | 2.63% (active) |
| C=CC(=O)Nc1cccc(Nc2nc(Nc3ccc(N4CCN(C(C)=O)CC4)cc3OC)ncc2C(F)(F)F)c1 | 15.7% |
| CCn1cc(-c2ccnc3[nH]c(-c4cccc(CN(C)C)c4)cc23)c(-c2ccc(NC(=O)N(C)C)cc2)n1 | 11.1% |
| N#Cc1c(NC(=O)c2cccs2)[n+]([O-])c2ccc(F)cc2[n+]1[O-] | 92.2% |
| COc1ccc(COc2cc3oc(=O)c4cc(C(C)O)ccc4c3cc2OC)cc1 (stereo not given) | 53% |
| CC1=CC2c3oc(-c4ccccc4)c(C(=O)c4ccccc4)c3CNC2C=C1 (stereo not given) | 101% |
| COc1ccc(-c2cnc(-c3ccc(Cl)cc3)[nH]2)cc1OC | 97.3% |
| c1cn2cc(-c3ccc4cn[nH]c4c3)nc(Nc3ccc(N4CCOCC4)cc3)c2n1 | 20.5% |
| CC(=O)c1c(C)c2cnc(Nc3ccc(N4CCNCC4)cn3)nc2n(C2CCCC2)c1=O | 11.3% |
| COc1ccc2c(CCCCC(c3ccccc3)c3ccccc3)c3[n+](cc2c1OC)CCc1cc2c(cc1-3)OCO2 | -71.5% (active) |
| Cc1cc(N(CCNc2ccnc3cc(Cl)ccc23)Cc2cccs2)nc(Cl)n1 | 34% |
| CO[C@H]1C[C@@H]2CC[C@@H](C)[C@@](O)(O2)C(=O)C(=O)N2CCCC[C@H]2C(=O)O[C@H]([C@H](C)C[C@@H]2CC[C@@H](OP(C)(C)=O)[C@H](OC)C2)CC(=O)[C@H](C)/C=C(\C)[C@@H](O)[C@@H](OC)C(=O)[C@H](C)C[C@H](C)\C=C/C=C/C=C/1C | 59.6% |
| C=CC[n+]1c(/C=C2\Sc3ccccc3N2C)sc(-c2ccccc2)c1-c1ccccc1 | 14% |
| CN1CCC(COc2cnc(-c3cccc(Cn4nc(-c5cccc(C#N)c5)ccc4=O)c3)nc2)CC1 | 33.7% |
| CC(=Nc1ccccc1)C1=C(O)C(Cc2ccc(O)cc2)NC1=O (stereo not given) | -35.5% (active) |
| Cn1ccnc1C(=O)/C=C/c1ccc(CC(=O)Nc2ccc(S(F)(F)(F)(F)F)cc2)cc1 | -56.9% (active) |

| SMILES | growth |
| --- | --- |
| CN(c1ncccc1CNc1nc(Nc2ccc3c(c2)CC(=O)N3)ncc1C(F)(F)F)S(C)(=O)=O | 1.83% (active) |
| COc1ccc2c(CCc3ccc(Cl)cc3)c3[n+](cc2c1OC)CCc1cc2c(cc1-3)OCO2 | 34.4% |
| CN1CCN(CC(=O)Nc2ccc(-c3nc4ccccc4s3)cc2)CC1 | 85.6% |
| CC(N)C(Cc1ccc(Cl)cc1)c1ccc(Cl)cc1 (stereo not given) | 63% |
| CNC(=O)c1ccccc1Nc1nc(Nc2ccc3c(c2OC)CCC[C@H](N2CCN(CCO)CC2)C3)ncc1Cl | -27.3% (active) |
| COc1cc(C(=O)NNC(=O)c2ccc(NC(=O)CCl)cc2)cc(OC)c1OC | 99.7% |
| O=C1CC(c2ccc3c(c2)OCO3)c2ncn(-c3ccc(Cl)cc3)c2N1 (stereo not given) | 32.7% |
| COc1cnc2c(c1)C(=O)c1c-2n(CCCN2CCOCC2)c(=O)c2cc(Cl)ccc12 | 32.7% |
| CC(C)[C@@H](C)/C=C/[C@@H](C)[C@H]1CCC2=C3C=CC4=CC(=O)CC[C@]4(C)[C@H]3CC[C@@]21C | 104% |
| CC(=O)C1=C(C)NC(SCc2nnc(-c3ccc(C)cc3)o2)=NC1c1ccc(F)cc1 (stereo not given) | 100% |
| CCOC(=O)C1=C(C)NC(=O)NC1c1cc(=O)oc2ccc(C)cc12 (stereo not given) | 101% |
| CCN1CCN(c2nc(C)cc(N(CCNc3ccnc4cc(Cl)ccc34)Cc3ccc4c(c3)OCO4)n2)CC1 | 55.9% |
| C=C1CC[C@@H]2[C@](C)(COC(C)=O)[C@H](OC(C)=O)CC[C@@]2(C)[C@@H]1C/C=C1/C(=O)OC[C@H]1OC(C)=O | 52.8% |
| CCCCCCCCCNCCCCCCCCC | 22.6% |
| O=c1nc2c(-c3nc4ccccc4s3)n[nH]n2c2sc3c(c12)CCCC3 | 96.7% |
| COc1cc2ncnc(Nc3ccc(O)cc3)c2cc1OC | 89.7% |
| COc1ccc(C2CC(=O)c3c(O)c(OC)c(OC)c(OC)c3O2)cc1O (stereo not given) | 12.5% |
| FC(F)(F)c1ccc(CNc2ccc(Cc3c[nH]c4ncc(Cl)cc34)cn2)cn1 | 7.06% (active) |
| COc1ccc2c(OCc3nnc4ccc(-c5ccccc5)nn34)ccnc2c1 | 94.3% [2.5 µM] |
| CNC(=O)c1cccc2cc(Oc3ccnc4cc(OCC5(N)CC5)c(OC)cc34)ccc12 | 45.9% |
